VDR inhibitor: inhibitors of human vitamin D receptor | VDR-SRC2-3 peptide fluorescence polarization, 2 h | 400,000 compounds, 0.93% hits | Potency, µM, for inactives: max response, negative = inhibition, hits mostly inhibitors | AID 504847
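Measured by FP: displacement of SRC2-3 coactivator peptide from VDR by library compounds, following a two-hour ambient incubation.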
Tau fluor cs: counter-screen for tau fibril formation inhibitors; tau K18 P301L Alexa594 fluorescence, heparin fibrillization; Potency, µM (series often up to 57.7 µM), without a hit: at the top dose activity change, negative = decrease; 280,000 compounds, 0.93% hits; AID 1463; also: nearly all actives have a fitted effect of over 55% in size
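Human K18 P301L tau (15 uM unlabeled plus 0.24 uM Alexa 594-labeled, final) in 100 mM sodium acetate pH 7 was mixed with compound and 20 uM heparin and incubated 6 hr at 37 C.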
Sfp PPTase inh: inhibitors of Bacillus subtilis Sfp phosphopantetheinyl transferase; Q9F4F7; Biochemical Sfp PPTase activity, qHTS; Potency, µM, for inactives: largest response in the series, negative = inhibition, hits mostly inhibitors; 310,000 compounds, 3.5% hits; AID 1490;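 also: the enzyme is Sfp with the accession as filed and its product quenches rhodamine fluorescence; 0% = enzyme reaction without inhibitor and -100% = no enzyme wells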
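Fluorescence-quenching assay: 15 nM Sfp-PPTase preincubated 15 min at room temperature with compound, then 5 uM rhodamine-CoA and 12.5 uM BHQ-2-labelled YbbR peptide added. Fluorescence (ex 525/em 598 nm) read at start and after 30 min; difference gives rate.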
Tau fibril ThT: blocks human tau fibril formation measured by thioflavin T; recombinant tau K18 P301L (four-repeat tau fragment), heparin-induced fibrillization, ThT fluorescence; Potency, µM (doses to about 57.4 µM), for inactives: at the top dose activity, negative = inhibition, most hits filed as inhibitors; 270,000 compounds, 2.1% hits; also: nearly all actives have a fitted effect of over 55% in size
Target sequence (P10636 561-689 P618L limits assumed): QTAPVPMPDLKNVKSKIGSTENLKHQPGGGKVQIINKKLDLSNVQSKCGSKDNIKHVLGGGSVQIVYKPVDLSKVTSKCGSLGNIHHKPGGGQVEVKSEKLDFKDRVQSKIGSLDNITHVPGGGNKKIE
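K18 P301L tau (15 uM + 0.24 uM Alexa 594-tagged), heparin 20 uM, NaOAc pH 7, 6 h 37 C; ThT 30 uM, 1 h RT, ex 450/em 510 nm.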
PLK1 PBD inh: inhibitors of human PLK1 polo-box domain binding | 360,000 compounds, 2.8% hits | AID 720504 | Plk1 PBD binding of FITC phosphopeptide, fluorescence polarization | P53350 | Potency, µM, for the others: max response, negative = inhibition, usual class: inhibitors; also: series mostly up to about 57 µM; nearly all actives have a fitted effect of over 65% in size
Target sequence (P53350 whole entry, looked up, the tested form may be a part): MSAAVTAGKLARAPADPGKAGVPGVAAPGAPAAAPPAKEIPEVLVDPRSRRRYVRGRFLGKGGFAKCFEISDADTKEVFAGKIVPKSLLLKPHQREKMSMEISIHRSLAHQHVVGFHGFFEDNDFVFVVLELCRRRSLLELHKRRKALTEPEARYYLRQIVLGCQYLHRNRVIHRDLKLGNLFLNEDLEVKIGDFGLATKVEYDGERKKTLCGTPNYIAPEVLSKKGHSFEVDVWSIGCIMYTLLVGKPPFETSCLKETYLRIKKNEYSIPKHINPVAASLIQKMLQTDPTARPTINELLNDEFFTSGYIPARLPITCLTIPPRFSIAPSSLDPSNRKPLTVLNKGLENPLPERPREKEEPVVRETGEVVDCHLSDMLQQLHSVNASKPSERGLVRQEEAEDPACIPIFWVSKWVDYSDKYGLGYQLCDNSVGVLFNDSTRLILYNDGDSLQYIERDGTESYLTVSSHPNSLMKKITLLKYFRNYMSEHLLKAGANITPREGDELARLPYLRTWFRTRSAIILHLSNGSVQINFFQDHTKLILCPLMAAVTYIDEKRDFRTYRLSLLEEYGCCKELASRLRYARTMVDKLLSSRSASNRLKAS
Tau FP inhib: tau fibrillization inhibition (FP) | P10636 | K18 P301L tau heparin fibrillization, Alexa594 FP, 6 h | Potency, µM (highest dose often 57.7 µM), for the others: at the top dose activity, negative = inhibition, usual class: inhibitors | 280,000 compounds, 0.39% hits | AID 1468; also: nearly all actives have a fitted effect of over 55% in size
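K18 P301L tau (15 uM unlabeled/0.24 uM Alexa 594-labeled, final) + compound + heparin 20 uM final; 100 mM NaOAc pH 7; 6 hr 37 C; ThT 30 uM final added, 1 hr RT; FP ex 555/em 632 nm.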
An asterisk follows results filed as active; ? = inconclusive; nt = not tested or not shown; ! = a repeat was not active; [ ] = dose if it differs, or a comment. Shown are actives, neighbours in structure and some others; about 6% of the full set was active somewhere. Calls follow the shape of the dose curve; as a rule, active = well fitted curve in the direction sought with a large enough effect; inconclusive = small, poorly fitted or top-dose-only effect, or another doubt; inactive = no such curve, though single readings can be large; an effect the other way counts as inactive or inconclusive. Unless noted, % is scaled to controls: 0 for no effect and ±100 for the full control effect; potency is read from the fitted curve at half-maximal effect.

SMILES | VDR inhibitor | Tau fluor cs | Sfp PPTase inh | Tau fibril ThT | PLK1 PBD inh | Tau FP inhib
CCN(CC1CCCO1)C(=O)CCc1nnc(CCc2ccccc2)o1 (stereo not drawn) | nt | nt | nt | nt | -2% | nt
COC(=O)c1ccccc1NC(=O)C1(c2cccs2)CCOCC1 | 3% | -17% | nt | -15% | nt | -10%
Cc1nn(CCCC(=O)Nc2sc3c(c2C#N)CCC3)c(C)c1[N+](=O)[O-] | ? | -20% | ? | -14% | 30µM* | -1%
COc1ccc(-c2cc(-c3ccccc3)nc(SCC(=O)CC(=O)OC(C)C)c2C#N)cc1 | -23% | -24% | nt | -10% | nt | -16%
CCc1ccc(C2C(C#N)=C(N)SC(N)=C2C#N)s1 | ? | ? | -10% | 14µM* | ? | ?
CCc1ccc(NC(=O)c2ccc3[nH]c(C)c(C)c3c2)cc1 | -4% | -27% | nt | ? | nt | ?
COC(=O)c1c(NC(=O)/C=C/C(=O)O)sc(Cc2ccccc2)c1C | ? | 6% | 0% | -16% | -19% | 13%
COc1ccc(C(CC(=O)O)NS(=O)(=O)c2ccc3c(c2)N(C(C)=O)CC(C)O3)cc1 (stereo not drawn) | -13% | nt | 6% | nt | 27µM* | nt
Cc1ccc(Nc2nnc(-c3ccc4c(c3)OCO4)o2)c(C)c1 | ? | -10% | 50µM* | ? | 21µM* | 2%
Cc1cc(C)cc(NC(=O)C(NS(=O)(=O)c2cccc3nsnc23)c2ccccc2)c1 (stereo not drawn) | ? | ? | nt | -9% | nt | -10%
CO[C@H]1C[C@@H]2CC[C@@H](C)[C@@](O)(O2)C(=O)C(=O)N2CCCC[C@H]2C(=O)O[C@H]([C@H](C)C[C@@H]2CC[C@@H](O)[C@H](OC)C2)CC(=O)[C@H](C)C=C(C)[C@@H](O)[C@@H](OC)C(=O)[C@H](C)C[C@H](C)C=CC=CC=C1C | nt | 6% | 79µM* | ? | nt | ?
Cc1cc(C)c2nc(NC(=O)CN3C(=O)NC4(CCCC4)C3=O)sc2c1 | 4% | nt | nt | nt | -2% | nt
NC(=S)N/N=C/c1ccc(-c2cc(Cl)cc(Cl)c2)o1 | ? | -27% | 50µM* | ? | -24% | -2%
O=[S+]([O-])([O-])c1ccc2c(c1)cc([S+](=O)([O-])[O-])c1nn(-c3ccc(/C=C/c4ccc(-n5nc6c([S+](=O)([O-])[O-])cc7cc([S+](=O)([O-])[O-])ccc7c6n5)cc4[S+](=O)([O-])[O-])c([S+](=O)([O-])[O-])c3)nc12 | 2% | nt | nt | nt | nt | nt
Cc1ccc(-c2[nH]nc3c2C(c2ccoc2)C(C#N)=C(N)O3)cc1C (stereo not drawn) | ? | ? | 6% | 32µM* | ? | ?
CC(=O)Nc1nc(C)c(-c2csc(Nc3cccc(C(C)=O)c3)n2)s1 | -13% | nt | -9% | nt | -5% | nt
CCc1ccccc1NC(=O)C(CCSC)NS(=O)(=O)c1ccc2c(c1)oc(=O)n2C (stereo not drawn) | -14% | 9% | nt | 7% | nt | -2%
O=C(NCC1CCOCC1)C1Cc2c(-c3ccccc3Oc3ccccc3)ccnc2O1 (stereo not drawn) | nt | nt | nt | nt | -7% | nt
Cc1ccc(CS(=O)(=O)Cc2ccc(C(=O)NCc3ccccn3)o2)cc1 | 7% | -5% | 50µM* | -6% | -2% | ?
CN1CCN(/C=N/c2c(C#N)cnn2-c2ccccc2)CC1 | 0% | 4% | 7% | 2% | 27µM* | 4%
COc1cc(CNCCN2CCOCC2)ccc1OCC(=O)NC(C)(C)C | -8% | 18% | 71µM* | 16% | -7% | 4%
CCN1C/C(=C/c2ccc(OC)c(O)c2)C(=O)/C(=C/c2ccc(OC)c(O)c2)C1 | -30% | -28% | -6% | 14µM* | 3% | ?
CC(=O)Nc1ccc(SCC(=O)c2cc(C)n(-c3ccccc3)c2C)cc1 | -4% | -29% | -7% | ? | -23% | 10%
COc1cc2nc(C3CCC3)nc(N3CCN(c4ccccn4)CC3)c2cc1OC | -14% | 1% | 79µM* | -4% | 3% | -1%
O=[N+]([O-])c1ccccc1C(O)Cc1ccccn1 (stereo not drawn) | 3% | nt | nt | nt | -8% | nt
SMILES | VDR inhibitor | Tau fluor cs | Sfp PPTase inh | Tau fibril ThT | PLK1 PBD inh | Tau FP inhib
COC(=O)CCC(=O)OC1(C)C(=O)C2=CN(c3ccc(OC)cc3)C(c3ccc(OC)cc3)=CC2=C(Br)C1=O (stereo not drawn) | ? | -18%[11.6 µM] | 1% | -17%[11.5 µM] | ? | 4%[11.6 µM]
O=C(N/N=C/C(Br)=C/c1ccccc1)c1cccs1 | 0% | ? | 56µM* | -1% | -5% | ?
COc1ccc(-c2c(C(=O)c3ccccc3)[nH]c(N)c2C(=O)NCc2ccccc2)cc1OC | nt | nt | nt | nt | 1% | nt
COc1ccc(NC(=O)c2ccccn2)cc1 | 7% | -16% | 8% | ? | -8% | 0%
O=[N+]([O-])c1ccc(O)c(C=Nc2ccc3oc(Cc4ccc(Cl)cc4)nc3c2)c1 | nt | ? | 28µM* | ? | nt | -12%
CN(C)CCCN1c2ccccc2Sc2ccc(Cl)cc21 | ? | ? | 79µM*! | ? | -4% | 9%
CC12CCC(C/C1=N\N=C1\NC(=O)/C(=C\c3cccc(Br)c3)S1)C2(C)C (stereo not drawn) | -1% | -14% | 2% | ? | 30µM* | ?
CCOc1ccc(C2C(C#N)=C(N)SC(N)=C2C#N)cc1OCC | -28% | ? | ? | ? | 37% | -1%
COc1ccc(OCC(=O)NC(=S)N2CCCc3ccccc32)cc1 | ? | -26% | 56µM* | ? | ? | 9%
CN(CC(=O)Nc1ccc(Cl)cc1)Cc1cc(=O)n2ccsc2n1 | -2% | 1% | -1% | -4% | 30µM* | 0%
CCOC(=O)c1sc(NC(=O)C2CCCO2)c(C(=O)OCC)c1C (stereo not drawn) | nt | 9% | 12% | 8% | nt | 4%
CC1Cc2ccccc2N1c1ncnc2c1nnn2Cc1ccccc1 (stereo not drawn) | -9% | -25% | 28µM* | -6% | -6% | -7%
CN(C)CCN1CCN(C2CN(C3CCCC3)S(=O)(=O)C2)CC1 (stereo not drawn) | nt | nt | nt | nt | 3% | nt
NC(=O)Cc1nc(-c2ccc(F)cc2)cs1 | -9% | -6% | 6% | -3% | -30% | 2%
O=C1CCCCCN1Cc1ccccc1 | -16% | 2% | 19% | 3% | 30µM* | -3%
CC(=O)c1ccc(Nc2nc3ccccc3nc2NS(=O)(=O)c2cccs2)cc1 | -26% | nt | 31% | nt | ? | nt
Cc1ccc(NC(=O)c2ccc(F)c(S(=O)(=O)N3CCc4ccccc4C3)c2)cc1F | 0% | ? | nt | 3% | nt | ?
COc1cccc(-c2nc(CS(=O)(=O)CC(=O)Nc3cccc(C(C)=O)c3)c(C)o2)c1 | ? | -19% | 12% | -11% | 24µM* | 4%
O=[N+]([O-])c1ccc(Nc2nc(N/N=C\c3ccc4c(c3)OCO4)nc(N3CCCCC3)n2)cc1 | 5% | ? | 32% | 32µM* | -20% | 8%
CCCCCCCCCC(=O)NO | 0% | nt | -2% | nt | nt | nt
COc1cccc(CN2CCN(Cc3ccco3)CC2)c1 | 23% | nt | 45µM* | nt | 2% | nt

Bioassay records: PubChem BioAssay, National Center for Advancing Translational Sciences (NCATS)
